High-throughput results (PubChem BioAssay)
Sampled rows, rich in hits. Any-hit rate of the full collection: about 1.3%.
RXFP1 antag – antagonists of human relaxin receptor RXFP1 | 350,000 tested, 0.59% active | AID 1259400 | Q9HBX9 | activity change, negative = inhibition, % at 57.5 µM | HEK293-RXFP1, relaxin-stimulated cAMP HTRF, 30 min; hits give low values;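 active = activity change of -60% or lower, but not beyond a set lower limit; inconclusive = change between -60% and -40%, or beyond the set limit; inactive = change above -40%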
Target sequence (Q9HBX9 whole entry, looked up): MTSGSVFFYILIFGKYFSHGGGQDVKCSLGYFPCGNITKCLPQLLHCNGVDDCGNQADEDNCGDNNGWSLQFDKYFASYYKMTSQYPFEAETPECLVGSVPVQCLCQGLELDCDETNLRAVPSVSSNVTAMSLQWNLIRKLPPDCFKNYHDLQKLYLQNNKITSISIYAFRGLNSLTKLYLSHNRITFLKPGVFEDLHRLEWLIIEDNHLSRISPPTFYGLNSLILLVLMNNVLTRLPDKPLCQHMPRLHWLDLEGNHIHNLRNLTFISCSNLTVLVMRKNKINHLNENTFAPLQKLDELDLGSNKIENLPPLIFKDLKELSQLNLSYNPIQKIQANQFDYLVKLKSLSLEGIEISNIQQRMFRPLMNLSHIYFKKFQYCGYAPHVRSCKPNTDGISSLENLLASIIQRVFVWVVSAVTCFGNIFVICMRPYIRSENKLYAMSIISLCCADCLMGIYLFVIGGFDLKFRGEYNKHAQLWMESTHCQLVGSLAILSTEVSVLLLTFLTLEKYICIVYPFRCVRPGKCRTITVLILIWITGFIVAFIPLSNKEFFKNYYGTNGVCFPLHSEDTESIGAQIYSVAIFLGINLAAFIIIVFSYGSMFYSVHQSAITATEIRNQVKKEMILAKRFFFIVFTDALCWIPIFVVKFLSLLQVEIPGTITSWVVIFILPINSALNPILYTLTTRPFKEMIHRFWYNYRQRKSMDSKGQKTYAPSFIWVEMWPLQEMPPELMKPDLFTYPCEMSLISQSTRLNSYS
Akt phos inh – blocks phosphorylation of Akt. Neuro2A IGF-stimulated pAkt S473 HTRF, 20 min; hits give low values. activity change, % for hits at 50 µM. 360,000 tested, 0.32% active. AID 651550; in the data active = activity change below about -80%; inconclusive = mostly about -51% to -80%
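Single-point screen (50 µM final compound) in Neuro2A cells stimulated 20 min with 6 nM IGF at 37 deg C. After lysis, Ser473-phosphorylated Akt read by HTRF (ex 330 nm, em 615/665 nm) as the 665/615 ratio.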
gsp ag – gsp mutant agonism; gsp mutant cells, cAMP HTRF, 30 min; 340,000 tested, 0.13% active; Potency, µM (doses to about 76.9 µM), usual class: activators; AID 624287; active = well fitted activation curve with a large enough effect; inconclusive = small, poorly fitted or top-dose-only effect, or another doubt; inactive = no such curve, though single readings can be large or run the other way; cell line not stated here;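 also: phosphodiesterase inhibitor Ro 20-1724 added with compounds to block cAMP breakdown; nearly all actives have a fitted effect of over 60% in size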
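Cells stably selected in G418 were plated at 2000/well, grown 16-24 hr, then given compounds in DMSO with the PDE inhibitor […] (300 uM solution added) for 30 min at 37C; cAMP was read by HTRF.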
TSHR antag – human thyrotropin receptor antagonism; 330,000 tested, 0.2% active; activity change, negative = inhibition, % at 11.5 µM; TSHR-expressing cells, TSH-stimulated cAMP HTRF, 2 h; hits give low values; AID 504810; P16473;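 active = activity change below a set negative limit, meaning inhibition stronger than a set level, cut at about -70% in these data; inconclusive = activity change between two set negative limits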
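Competitive HTRF cAMP read-out (cryptate anti-cAMP antibody, cAMP-d2; 30 min, room temperature) in freshly harvested TSHR cells. Compounds added before TSH at EC80 (4nM final), followed by 2 hours' incubation at 37 deg C.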
RXFP1 agonist – activates the human relaxin receptor RXFP1 | HEK293T-RXFP1 cAMP TR-FRET, 30 min; response scale: percent of porcine relaxin response, buffer zero | Potency, µM (titrated, usually from 57.5 µM), usual class: activators | AID 2676 | 370,000 tested, 0.3% active; active = well fitted activation curve with a large enough effect; inconclusive = small, poorly fitted or top-dose-only effect; also: nearly all actives have a fitted effect of over 60% in size
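HEK293T cells stably expressing RXFP1 were pretreated with the PDE4 inhibitor Ro 20174, exposed to compounds for 30 min at 37C, lysed, and cAMP was read by TR-FRET. Data normalized to buffer (basal) and 29 nM porcine relaxin (100%).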
gsp antagonist – gsp mutant antagonism | gsp-mutant cells, cAMP HTRF, 30 min | Potency, µM (highest dose often 76.9 µM), actives largely listed as inhibitors | 340,000 tested, 0.4% active; calls by dose curve; cell line not stated here;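 also: intracellular cAMP measured with PDE inhibitor Ro 20-1724 present during compound exposure; nearly all actives have a fitted effect of over 65% in size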
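Cells, 2000/well, grown 16–24 h in DMEM 10% FBS with 0.5 mg/ml G418, then compounds plus […] (300 uM addition stock), 30 min at 37C. cAMP read by HTRF (cAMP-d2 and anti-cAMP antibody-K in lysis buffer) after 30 min RT.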
Of the large screens only hits and unclear results are named; the others gave an inactive call.

O=C(/C=C/c1ccccc1)c1cc(Br)ccc(=O)c1O	TSHR antag -85.0 (no result: Akt phos inh)
Cc1cccc(Cn2c(C)nc3ccc([N+](=O)[O-])cc3c2=O)c1	none
O=C(O)Cn1cc(/C=C/[N+](=O)[O-])c2ccccc21	none
O=C(NCC1CC1(Cl)Cl)Nc1ccc(Cl)c(Cl)c1 (stereo unspecified)	RXFP1 antag -67, gsp antagonist inconclusive
Cc1ccc(C(=O)OCC(=O)NC2CCCCC2)o1	none
CCOc1ccc(NS(=O)(=O)c2ccc(NC(=S)NC(C)=O)cc2)cc1	RXFP1 antag -70, gsp ag inconclusive
CC(=O)c1c(C)[nH]c(C(=O)Nc2ccc(Cl)c(S(=O)(=O)N(C)C)c2)c1C	RXFP1 agonist inconclusive
COC(=O)CN(c1ccc(C)cc1)S(=O)(=O)c1ccc2c(c1)n(C)c(=O)c(=O)n2C	TSHR antag -96
CN1C(=O)S/C(=C/c2ccccc2OCc2ccc(C(=O)O)cc2)C1=O	gsp antagonist 31.6µM
CCOC(=O)C1CCCN(C(=O)c2ccc3c(c2)N(Cc2ccccc2)C(=O)c2ccccc2S3(=O)=O)C1 (stereo unspecified)	none (no result: Akt phos inh, gsp ag, TSHR antag, gsp antagonist)
O=C1c2cccc(O)c2C(=O)c2c(O)cccc21	none (no result: Akt phos inh, gsp ag, gsp antagonist)
C=C1CSc2nc(=O)c3c4c(sc3n21)CCCC4	gsp ag inconclusive
O=C1Nc2ccccc2/C1=C\C(=O)c1ccccc1	RXFP1 antag inconclusive, gsp ag inconclusive
COc1cc(OC)c(OC)cc1/C=N/NC(=O)c1cc(-c2cccn2C)n[nH]1	none (no result: Akt phos inh)
O=C(O)c1ccccc1NS(=O)(=O)c1cccc(-n2sc3ccccc3c2=O)c1	RXFP1 antag -115, gsp antagonist inconclusive
CC(C)(CNC(=O)C1c2ccccc2-c2ccccc21)N1CCOCC1	TSHR antag -82
NS(=O)(=O)c1ccc(CCNc2ncnc3c2cnn3-c2cccc(Cl)c2)cc1	RXFP1 antag -84.4 (no result: Akt phos inh, gsp ag, TSHR antag, gsp antagonist)
CCC(=O)c1ccc(N2CCN(C(=O)c3ccccc3F)CC2)c(F)c1	none
Cc1ccc(C)c(NC(=O)c2cc3ccccn3n2)c1	none
Cc1ccc(NC(=S)N/N=C2/CCCCc3ccccc32)cc1	RXFP1 antag -61, gsp antagonist inconclusive
Cc1nc(S/C(=C/c2ccc(-c3cc(Cl)ccc3C)o2)C(=O)O)n[nH]1	gsp antagonist 28µM
CCOc1ccc(NC(=S)Nc2ccc(OCC)cc2)cc1	gsp antagonist 35µM
COc1ccc(Cl)cc1NC(=O)Cn1c(C)csc1=O	none
CC(=O)N1CCN(C(=O)CSc2ncnc3sc(C)c(C)c23)CC1	gsp ag inconclusive (no result: RXFP1 agonist)
NS(=O)(=O)c1cccc(NC(=O)CSc2ncnc3ccccc23)c1	gsp ag inconclusive, RXFP1 agonist 25.1µM
CCc1cccc(C)c1NC(=O)CCNC(=O)c1cccc(C)c1	none
COc1cc(C(=O)NCC(=O)N2CCN(S(=O)(=O)c3ccccc3)CC2)cc(OC)c1OC	RXFP1 antag -63.9
CCOc1ccc(NC(=O)CCNS(=O)(=O)c2ccc3c(c2)CC(C)N3C(C)=O)cc1 (stereo unspecified)	none
CC(C)(C)OC(=O)NCCCCCNC(=O)c1nc[nH]c1C(=O)NCc1ccc(CNC(=O)OC(C)(C)C)cc1	gsp antagonist 40µM (no result: RXFP1 antag, gsp ag, RXFP1 agonist)
COCCCN1C(=O)C(O)=C(C(=O)c2ccc(C)o2)C1c1cccc(Br)c1 (stereo unspecified)	gsp ag 13µM, RXFP1 agonist inconclusive
Cc1ccc2cccc(Oc3ncnc4scc(-c5ccccc5)c34)c2n1	TSHR antag -84
O=C(c1ccc(N2CCN(C(=O)c3ccc(F)cc3F)CC2)cc1)c1cccc(F)c1	gsp antagonist 35.5µM
O=C1CC(N2CCN(c3ccc(O)cc3)CC2)C(=O)N1Cc1cccs1 (stereo unspecified)	none
CC(C)Nc1cccnc1N1CCN(C(=O)c2cc3cc(NS(C)(=O)=O)ccc3[nH]2)CC1	none (no result: Akt phos inh, gsp ag, TSHR antag, RXFP1 agonist, gsp antagonist)
CCN(CC)c1ccc2nc3c4ccccc4c(=O)cc-3oc2c1	none
COc1cccc(-n2c(-c3ccccc3)c[nH]c2=S)c1	RXFP1 antag -79, gsp ag inconclusive
O=C(CCCCCNc1nc(=S)[nH]c2ccccc12)N1CCN(c2ccccn2)CC1	none (no result: RXFP1 antag, Akt phos inh, gsp ag, gsp antagonist)
COc1ccc2oc(C(=O)Nc3ccc(N4CCOCC4)cc3)c(C)c2c1	none
COc1ccccc1CNC(=O)c1cccc(S(=O)(=O)N2CCCC2)c1	none
CC(=O)c1ccc(N2CCN(c3ccccc3O)CC2)c([N+](=O)[O-])c1	gsp antagonist 32µM
O=C(CCOCCOCCOCCOCCC(=O)Nc1c(I)cc(I)c(C(=O)O)c1I)Nc1c(I)cc(I)c(C(=O)O)c1I	none (no result: Akt phos inh, gsp ag, TSHR antag, RXFP1 agonist, gsp antagonist)
COc1nc(C)nc2c1sc1nc3c(cc12)COC(C)(C)C3	none
O=C1CN(S(=O)(=O)c2ccccc2)c2ccccc2N1	gsp ag inconclusive
COc1ccc(Cn2nnnc2C(C(C)C)N2CCN(c3ccccc3OC)CC2)cc1 (stereo unspecified)	gsp ag inconclusive, TSHR antag -86
CCN(C(=O)CN1C(=O)COc2ccc(S(=O)(=O)N3CCOCC3)cc21)c1cccc(C)c1	none (no result: Akt phos inh, gsp ag, TSHR antag, gsp antagonist)
O=C(O)c1cccc(CN2C(=O)S/C(=C/c3cccc([N+](=O)[O-])c3)C2=O)c1	gsp ag inconclusive, gsp antagonist 20µM
COc1ccc(Br)c2c1-c1nc(NC(=O)c3cccc(C)c3)sc1C2	none (no result: Akt phos inh, gsp ag, TSHR antag, gsp antagonist)
O=C1C(=O)c2c(C(=O)c3ccccc3)coc2-c2ccccc21	RXFP1 antag -78
O=C(CNC(=O)c1ccccc1F)NCCN1C(=O)S/C(=C\c2ccccc2Cl)C1=O	none
COC(=O)c1[nH]c2ccc(C)cc2c1NC(=O)CCN1CCN(C2CCCCC2)CC1	none (no result: RXFP1 antag, Akt phos inh, gsp ag, gsp antagonist)
Nc1cc(=O)[nH]n1C1CCCCC1	none
CCOc1cccc(/C=N/NC(=O)c2cc(-c3cccn3C)n[nH]2)c1O	RXFP1 antag -76.9, gsp antagonist inconclusive
CCOc1ccc(NC(=O)c2oc3ccccc3c2NC(=O)C(C)(C)C)cc1	none (no result: RXFP1 antag, Akt phos inh, gsp ag, TSHR antag, gsp antagonist)
Cc1ccc(N/N=C(/Sc2nnnn2-c2ccccc2)C(=O)c2ccccc2)cc1	gsp antagonist 25.1µM (no result: RXFP1 antag)
CCOC(=O)N1CCN(c2ccc(C(C)=O)cc2F)CC1	none
Cc1cc(C)c2nc(N3C(=O)C(O)=C(C(=O)c4ccco4)C3c3cccc(O)c3)sc2c1 (stereo unspecified)	none
COc1ccc(C(=O)c2cnc3ccc(C)cc3c2S(=O)(=O)c2ccccc2)cc1	none (no result: Akt phos inh, gsp ag, TSHR antag, gsp antagonist)
O=C(CCCn1c(=S)[nH]c2ccccc2c1=O)N1CCN(c2cccc(Cl)c2)CC1	RXFP1 antag -89.0 (no result: Akt phos inh)
O=C(/C=C/C(Cl)(Cl)Cl)Nc1ccc(Cl)cc1	RXFP1 antag -73, gsp ag inconclusive (no result: TSHR antag, RXFP1 agonist)
